DT40 TDP1 no CPT: qHTS for Inhibitors of human tyrosyl-DNA phosphodiesterase 1 (TDP1): qHTS in cells in absence of CPT. DT40 Tdp1-/- hTDP1 cells, no CPT, ATP luminescence, 48 h. Potency, µM (doses to about 46.2 µM), actives largely listed as inhibitors. 420,000 tested, 15% active. AID 686978, 2013; note: nearly all actives have a fitted effect of over 55% in size
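A cellular qHTS used chicken DT40 cells lacking endogenous Tdp1 but carrying stably transfected human TDP1. Compounds were applied without camptothecin, and cell growth kinetics were judged by ATP-dependent luminescence after ≥48 hr.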
DT40 TDP1 CPT: DT40-hTDP1 cell growth loss with CPT; 420,000 tested, 12% active; Potency, µM (series often up to 46.2 µM), usual class: inhibitors; AID 686979; chicken DT40 Tdp1-/-;hTDP1 cells + 20 nM CPT, ATP luminescence, 48 h; note: nearly all actives have a fitted effect of over 55% in size
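Cell growth measured by CellTiter-Glo luminescence after a minimum 48 h, 37 C compound exposure with 20 nM CPT in Tdp1-knockout DT40 cells stably expressing hTDP1, seeded 400/well; qHTS titration format.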
IL1B secr inh: inhibitors of inflammasome signaling (IL-1 beta secretion). AID 743279. THP-1 LPS/ATP IL-1B secretion, AlphaLISA, 16 h; stronger effect = lower value. 360,000 tested, 4.7% active. activity change, % at 57.5 µM; in the data active = activity change below about -50%; inconclusive = mostly about -30% to -49%
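Secreted IL-1B measured by AlphaLISA bead assay after 16 h compound exposure of THP-1 cells; compounds (final up to 57.5 uM) added 1 h before LPS (250 ng/mL) and ATP (1.25 mM) stimulation; lower signal means less secretion.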
12-LOX inh: blocks human arachidonate 12S-lipoxygenase; P18054; purified 12hLO, xylenol orange hydroperoxide absorbance; Potency, µM (top dose mostly 108 µM), usual class: inhibitors; 580,000 tested, 1.1% active; AID 1671190
Target sequence (P18054 whole entry, looked up): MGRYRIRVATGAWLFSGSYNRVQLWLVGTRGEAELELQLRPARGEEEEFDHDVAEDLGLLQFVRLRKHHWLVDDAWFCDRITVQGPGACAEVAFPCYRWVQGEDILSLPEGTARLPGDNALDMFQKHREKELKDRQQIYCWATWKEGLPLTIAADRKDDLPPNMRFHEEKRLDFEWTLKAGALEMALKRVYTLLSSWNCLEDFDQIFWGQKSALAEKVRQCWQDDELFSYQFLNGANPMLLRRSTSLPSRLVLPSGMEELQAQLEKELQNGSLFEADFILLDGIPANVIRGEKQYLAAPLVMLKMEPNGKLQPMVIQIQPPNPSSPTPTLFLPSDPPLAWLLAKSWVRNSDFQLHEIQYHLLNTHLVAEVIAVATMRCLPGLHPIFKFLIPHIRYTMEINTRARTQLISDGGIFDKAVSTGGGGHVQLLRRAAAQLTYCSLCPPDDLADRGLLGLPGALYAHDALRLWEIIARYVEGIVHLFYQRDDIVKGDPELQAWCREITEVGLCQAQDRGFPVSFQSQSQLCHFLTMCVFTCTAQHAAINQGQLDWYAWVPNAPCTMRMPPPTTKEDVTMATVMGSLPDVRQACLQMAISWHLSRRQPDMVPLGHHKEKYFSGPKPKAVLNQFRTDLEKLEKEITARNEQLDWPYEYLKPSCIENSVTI
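Purified human 12hLO at 150 nM in 25 mM Hepes, 0.01% Triton X-100, pH 7.0, preincubated 15 min at room temperature with compound. Reaction started with 40 uM arachidonic acid, 30 min at room temperature. Hydroperoxide measured by Fe-xylenol orange, 573/405 nm absorbance ratio.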
HT1080-NT tox: kills 2HG-producing HT-1080-NT fibrosarcoma cells; Potency, µM (highest dose often 46.1 µM), most hits filed as cytotoxic; 360,000 tested, 1.6% active; HT-1080-NT fibrosarcoma viability, CellTiter-Glo ATP luminescence, 48 h;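 note: NT is the 2HG producing partner of a matched IDH1 knockdown line; nearly all actives have a fitted effect of over 55% in size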
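HT-1080-NT; 750 cells/well; 5% FBS RPMI; 48 h compound, 37 degrees C; CellTiter-Glo luminescence; curve fitting and curve-class assignment.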
HT1080 IDH1KD tx: HT-1080 IDH1 knockdown cell toxicity (counter line). HT-1080 IDH1 knockdown viability, ATP luminescence, 48 h. Potency, µM (top dose mostly 46.1 µM), hits mostly cytotoxic. 360,000 tested, 2% active. AID 686971
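In this qHTS, HT-1080 cells depleted of IDH1 are exposed for 48 h at 37 °C to compound titrations. Toxicity is scored from CellTiter-Glo luminescence, with DMSO as full viability and medium alone as none.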
Of the large screens only hits and unclear results are named; the others gave an inactive call. The sample as a whole holds a higher share of hits than the screen did. Unless noted, calls come from the whole dose curve; as a rule, active = well fitted curve in the direction sought with a large enough effect; inconclusive = small, poorly fitted or top-dose-only effect, or another doubt; inactive = no such curve, though single readings can be large; an effect the other way counts as inactive or inconclusive.

CCOCCCNC(=O)C(c1ccccc1)N(Cc1ccc2c(c1)OCO2)C(=O)c1ccccc1O (stereo unspecified)	none
Cc1noc(C2CCCCCN2C(=O)COc2ccc(F)cc2)n1 (stereo unspecified)	none (no result: DT40 TDP1 no CPT, DT40 TDP1 CPT, IL1B secr inh, HT1080-NT tox, HT1080 IDH1KD tx)
CC1Cc2ccccc2N1S(=O)(=O)c1cccc(C(=O)N2CCN(c3ncccn3)CC2)c1 (stereo unspecified)	DT40 TDP1 no CPT inconclusive, DT40 TDP1 CPT inconclusive, IL1B secr inh -66, HT1080 IDH1KD tx inconclusive
CCC1c2ccsc2CCN1C(=O)CCc1ccc(S(=O)(=O)N2CCCCC2)cc1 (stereo unspecified)	none (no result: DT40 TDP1 no CPT, DT40 TDP1 CPT, IL1B secr inh, HT1080-NT tox, HT1080 IDH1KD tx)
CCCCCCC1COC(c2ccc(OCC)cc2)OC1 (stereo unspecified)	none (no result: DT40 TDP1 no CPT, DT40 TDP1 CPT, IL1B secr inh, HT1080-NT tox, HT1080 IDH1KD tx)
CCC1(c2cccc(Cl)c2)NC(=O)N(Cc2cc(C(=O)OC)c(C)o2)C1=O (stereo unspecified)	DT40 TDP1 no CPT 18µM, DT40 TDP1 CPT 26µM
COc1ccccc1N1CCN(S(=O)(=O)c2cc(C(=O)Nc3ccc(Oc4ccccc4)cc3)ccc2F)CC1	DT40 TDP1 no CPT 5.8µM, DT40 TDP1 CPT 3.3µM (no result: IL1B secr inh, HT1080-NT tox, HT1080 IDH1KD tx)
O=C(NCc1cccnc1)c1ccc(-c2ccc(N3CCSCC3)nc2)cc1	none (no result: DT40 TDP1 no CPT, DT40 TDP1 CPT, IL1B secr inh, HT1080-NT tox, HT1080 IDH1KD tx)
Cc1[nH]n(-c2ccc([N+](=O)[O-])cc2)c(=O)c1/C=N/N1CCOCC1	DT40 TDP1 no CPT inconclusive, DT40 TDP1 CPT 12µM, HT1080-NT tox inconclusive, HT1080 IDH1KD tx inconclusive
O=C(Nc1cccc(Cl)c1F)N1CCC(n2cnnc2C2CC2)C1 (stereo unspecified)	none (no result: DT40 TDP1 no CPT, DT40 TDP1 CPT, IL1B secr inh, HT1080-NT tox, HT1080 IDH1KD tx)
CCN(CC)Cc1c(O)ccc2c(-c3ccccc3)cc(=O)oc12	12-LOX inh inconclusive
COc1ccc(C(=O)N2CCC(c3nc4ccccc4s3)CC2)cc1Cl	DT40 TDP1 no CPT 10.3µM, DT40 TDP1 CPT 25.9µM (no result: IL1B secr inh, HT1080-NT tox, HT1080 IDH1KD tx)
CC(C)OCCCNC(=O)c1ccc2c(c1)N(S(C)(=O)=O)CC2	none (no result: DT40 TDP1 no CPT, DT40 TDP1 CPT, IL1B secr inh, HT1080-NT tox, HT1080 IDH1KD tx)
COc1ccc(-c2c(C)nn3c(N)c(-c4ccccc4)cnc23)cc1OC	DT40 TDP1 no CPT 6.5µM, DT40 TDP1 CPT 5.8µM, IL1B secr inh inconclusive
Cc1ccc(C(=O)Oc2cccc3c(OC(=O)c4cccc(C)c4)cccc23)cc1	none (no result: DT40 TDP1 no CPT, DT40 TDP1 CPT, IL1B secr inh, HT1080-NT tox, HT1080 IDH1KD tx)
CC(C)C(=O)c1cn(CC(=O)NCc2ccco2)c2ccccc12	DT40 TDP1 CPT inconclusive
O=C(COc1ncnc2ccccc12)Nc1ccc(F)cc1	none (no result: DT40 TDP1 no CPT, DT40 TDP1 CPT, IL1B secr inh, HT1080-NT tox, HT1080 IDH1KD tx)
CCC(C)NC(=O)C1COC2(CCN(C(=O)c3ccc(F)cc3F)CC2)N1C(=O)c1ccccc1 (stereo unspecified)	none (no result: DT40 TDP1 no CPT, DT40 TDP1 CPT, IL1B secr inh, HT1080-NT tox, HT1080 IDH1KD tx)
COc1ccccc1CNc1nc(NCc2cnc(C)cn2)c2sccc2n1	DT40 TDP1 no CPT inconclusive, DT40 TDP1 CPT inconclusive
COc1cc(OC)c(C2=NOC(C(=O)N3CCCc4ccccc43)C2)cc1Cl (stereo unspecified)	DT40 TDP1 no CPT inconclusive, DT40 TDP1 CPT 13µM
Cc1ccccc1CCNC(=O)c1cccc2ncccc12	none (no result: DT40 TDP1 no CPT, DT40 TDP1 CPT, IL1B secr inh, HT1080-NT tox, HT1080 IDH1KD tx)
Cc1ccc(CC2(OCCN(C)C)CCC(C(C)(C)C)CC2)cc1 (stereo unspecified)	DT40 TDP1 no CPT 15µM, DT40 TDP1 CPT 18µM, IL1B secr inh -99, 12-LOX inh inconclusive
CCc1ccccc1NC(=O)Cn1nnc(C(=O)NCc2cccs2)c1N	DT40 TDP1 no CPT 3.26µM, DT40 TDP1 CPT 3.66µM, HT1080-NT tox 5.8µM, HT1080 IDH1KD tx 4.11µM
Cc1cccc(NC(=O)CCN2CCN(Cc3cccc4ccccc34)CC2)c1	12-LOX inh 28µM (no result: DT40 TDP1 no CPT, DT40 TDP1 CPT, IL1B secr inh, HT1080-NT tox, HT1080 IDH1KD tx)
Nc1cc2nc3ccccc3oc-2cc1=O	DT40 TDP1 no CPT 1.8µM, DT40 TDP1 CPT 2.1µM, HT1080-NT tox inconclusive, HT1080 IDH1KD tx inconclusive
COc1ccc(C2=CC3=C(Br)C(=O)C(C)(O)C(=O)C3=CO2)cc1 (stereo unspecified)	none (no result: 12-LOX inh)
C=C(C)c1cccc(C(C)(C)NC(=O)N2CCN(C/C=C/c3ccccc3)CC2)c1	DT40 TDP1 no CPT 23µM, DT40 TDP1 CPT 23µM, IL1B secr inh inconclusive
COc1ccccc1NC(=O)CSC1=Nc2ccccc2C2=NC(Cc3ccccc3)C(=O)N12 (stereo unspecified)	DT40 TDP1 no CPT inconclusive, DT40 TDP1 CPT 23.1µM (no result: IL1B secr inh, HT1080-NT tox, HT1080 IDH1KD tx)
CCOC(=O)N1CCN(C(=O)c2ccccc2-c2ccccc2)CC1	DT40 TDP1 no CPT 3.3µM, DT40 TDP1 CPT 3.7µM, HT1080-NT tox 10µM, HT1080 IDH1KD tx 7.3µM
CCC(=O)c1ccc(OCC(=O)Nc2nc(-c3cccnc3)cs2)cc1	DT40 TDP1 no CPT inconclusive, 12-LOX inh inconclusive
CCOC(=O)Cn1c(=NC(=O)c2cc(-c3cccs3)nc3ccccc23)sc2cc(S(N)(=O)=O)ccc21	DT40 TDP1 no CPT 16µM, DT40 TDP1 CPT 23µM, HT1080-NT tox inconclusive
CCOC(=O)N1CCN(C(=O)c2ccc(CNS(=O)(=O)c3ccc(OC)cc3)cc2)CC1	none
CC(C)c1ccc(CC(=O)N2CCC2(C)C(=O)Nc2ccccc2)cc1 (stereo unspecified)	DT40 TDP1 no CPT inconclusive, DT40 TDP1 CPT inconclusive
CSc1nc2ccc(NC(=O)Cc3cccc(C(F)(F)F)c3)cc2s1	none (no result: DT40 TDP1 no CPT, DT40 TDP1 CPT, IL1B secr inh, HT1080-NT tox, HT1080 IDH1KD tx)
CN(C)c1ncc2nc(-c3cccs3)c(=O)n(Cc3cccs3)c2n1	none (no result: IL1B secr inh, HT1080-NT tox, HT1080 IDH1KD tx)
NC(=S)N=Nc1c(O)n(CCCl)c2ccccc12	DT40 TDP1 no CPT 2.59µM, DT40 TDP1 CPT 13µM
COc1ccc(C(=O)Nc2ccc(NC(=O)c3ccccc3)cc2)cc1S(=O)(=O)N1CCOCC1	DT40 TDP1 no CPT inconclusive, 12-LOX inh inconclusive, HT1080 IDH1KD tx inconclusive
Cc1cc(Cl)ccc1NC(=O)C1CC2CCC1C2 (stereo unspecified)	none (no result: DT40 TDP1 no CPT, DT40 TDP1 CPT, IL1B secr inh, HT1080-NT tox, HT1080 IDH1KD tx)
c1ccc(Oc2nnc(-c3cccs3)c3ccccc23)cc1	DT40 TDP1 no CPT inconclusive
